Experimental data published in PubChem BioAssay (NCI).
About 83,000 compounds went through this panel and 20% of them were active in at least one assay; those are over-represented in the sample as a whole.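 Note: values are percent growth. 100 is the growth of untreated cells, values between 100 and 0 indicate rising inhibition; between -100 and 0 indicates cell death.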 Calls of active or inactive are those of the source. How the source made its calls: active means growth percent below 10; inactive means the rest.

Assays:
Test in all cases: NCI-60 one-dose screen, 48 h (100 = growth as untreated, 0 = no growth, -100 = all killed)
Details in all cases: 10 µM unless noted
SK-MEL-2 melanoma = system: SK-MEL-2 melanoma
EKVX NSCLC = system: EKVX NSCLC
SN12C renal = system: SN12C renal
UO-31 renal = system: UO-31 renal
TK-10 renal = system: TK-10 renal
ACHN renal = system: ACHN renal
CAKI-1 renal = system: CAKI-1 renal
A498 renal = system: A498 renal
MOLT-4 leukemia = system: MOLT-4 leukemia
SR leukemia = system: SR leukemia
RPMI-8226 leukemia = system: RPMI-8226 leukemia
OVCAR-8 ovarian = system: OVCAR-8 ovarian
OVCAR-5 ovarian = system: OVCAR-5 ovarian
OVCAR-4 ovarian = system: OVCAR-4 ovarian
SK-OV-3 ovarian = system: SK-OV-3 ovarian
IGROV1 ovarian = system: IGROV1 ovarian
HS 578T breast = system: HS 578T breast
NCI/ADR-RES ovarian = system: NCI/ADR-RES ovarian
OVCAR-3 ovarian = system: OVCAR-3 ovarian
CCRF-CEM leukemia = system: CCRF-CEM leukemia

Measured: growth

C=C[C@@H]1C[C@@H]2Cc3ccccc3N1O2
inactive: SK-MEL-2 melanoma 87.8% | EKVX NSCLC 99.5% | SN12C renal 97.5% | UO-31 renal 102% | TK-10 renal 108% | ACHN renal 110% | CAKI-1 renal 97.8% | A498 renal 107% | MOLT-4 leukemia 28.9% | SR leukemia 97.1% | RPMI-8226 leukemia 85.5% | OVCAR-8 ovarian 106% | OVCAR-5 ovarian 97.4% | OVCAR-4 ovarian 112% | SK-OV-3 ovarian 114% | IGROV1 ovarian 121% | HS 578T breast 100% | NCI/ADR-RES ovarian 106%

Clc1cc(Cl)cc(-c2ccc(-c3ccc(/C=N/NC4=NCCN4)cc3)s2)c1
active: SR leukemia 8.3% | RPMI-8226 leukemia 9.95%
inactive: SK-MEL-2 melanoma 101% | EKVX NSCLC 92.6% | SN12C renal 25.9% | UO-31 renal 53.6% | TK-10 renal 47% | ACHN renal 59% | CAKI-1 renal 58.4% | A498 renal 88% | OVCAR-8 ovarian 85% | OVCAR-5 ovarian 95.2% | OVCAR-4 ovarian 81% | IGROV1 ovarian 43.3% | OVCAR-3 ovarian 14.2% | HS 578T breast 82.1% | NCI/ADR-RES ovarian 45.6%

CC1=NC2=CC=CC3=NC(C(Cl)(Cl)Cl)=NC(=N1)N23
inactive: SK-MEL-2 melanoma 86.6% | EKVX NSCLC 76.1% | SN12C renal 86.7% | UO-31 renal 63% | TK-10 renal 112% | ACHN renal 61% | CAKI-1 renal 61.3% | A498 renal 81.9% | CCRF-CEM leukemia 70.1% | RPMI-8226 leukemia 50.3% | OVCAR-8 ovarian 84.9% | OVCAR-5 ovarian 112% | OVCAR-4 ovarian 73% | SK-OV-3 ovarian 87.3% | OVCAR-3 ovarian 34.8% | HS 578T breast 62.6% | NCI/ADR-RES ovarian 81.6%

COc1ccc(/C=C/c2c(C(C)=O)c(C)nc3ccccc23)cc1
inactive: SK-MEL-2 melanoma 75.8% | EKVX NSCLC 81.7% | SN12C renal 85.6% | UO-31 renal 65.1% | TK-10 renal 77.9% | ACHN renal 84.5% | CAKI-1 renal 81.4% | A498 renal 72.8% | MOLT-4 leukemia 73.1% | RPMI-8226 leukemia 60.2% | OVCAR-8 ovarian 85.2% | OVCAR-5 ovarian 77% | OVCAR-4 ovarian 70.1% | SK-OV-3 ovarian 80.8% | IGROV1 ovarian 76.7% | OVCAR-3 ovarian 97.6% | HS 578T breast 106% | NCI/ADR-RES ovarian 86.6%

C=C[C@@H]1C[C@H](O)Cc2cc(F)ccc2N1
active: CCRF-CEM leukemia -66%
inactive: SK-MEL-2 melanoma 123% | EKVX NSCLC 89.3% | SN12C renal 101% | UO-31 renal 103% | TK-10 renal 97.7% | ACHN renal 104% | CAKI-1 renal 92.3% | A498 renal 93.8% | SR leukemia 73.6% | RPMI-8226 leukemia 73.2% | OVCAR-8 ovarian 102% | OVCAR-5 ovarian 95.7% | OVCAR-4 ovarian 101% | SK-OV-3 ovarian 104% | OVCAR-3 ovarian 102% | HS 578T breast 90.6% | NCI/ADR-RES ovarian 105%

C/C=C/C1=CN2C(=O)c3cc(OC4OC(C)C(NC)C(C)(O)C4O)c(C)cc3N=C[C@@H]2C1 (stereo partly drawn)
inactive: SK-MEL-2 melanoma 27.8% | TK-10 renal 22.3% | OVCAR-8 ovarian 12.2%
active: EKVX NSCLC 6.04% | SN12C renal 4.16% | UO-31 renal -34.5% | ACHN renal -4.55% | CAKI-1 renal -8.21% | A498 renal -77.5% | MOLT-4 leukemia 2.77% | RPMI-8226 leukemia 4.62% | OVCAR-5 ovarian 9.87% | OVCAR-4 ovarian 6.47% | SK-OV-3 ovarian 3.83% | IGROV1 ovarian -8.52% | OVCAR-3 ovarian 0.104% | HS 578T breast -7.59% | NCI/ADR-RES ovarian -7.51%

COc1ccc(-c2ccc(-c3ccc(-c4ccc(C(=N)N)cc4)s3)s2)cc1OC
inactive: SK-MEL-2 melanoma 105% | SN12C renal 91.7% | UO-31 renal 74.4% | ACHN renal 95.5% | CAKI-1 renal 93.2% | A498 renal 48.6% | MOLT-4 leukemia 14.6% | OVCAR-8 ovarian 101% | HS 578T breast 89.6% | NCI/ADR-RES ovarian 84%
active: EKVX NSCLC -8.09% | TK-10 renal -78.8% | SR leukemia 6.75% | OVCAR-5 ovarian -12.2% | OVCAR-4 ovarian -53.2% | OVCAR-3 ovarian -64.9%

CO[C@H]1NC(=O)N(S(=O)(=O)c2ccc(Cl)cc2)[C@@H]1OC
inactive: SK-MEL-2 melanoma 113% | EKVX NSCLC 101% | SN12C renal 102% | UO-31 renal 88% | TK-10 renal 103% | ACHN renal 105% | CAKI-1 renal 92.5% | A498 renal 112% | MOLT-4 leukemia 102% | SR leukemia 93.9% | RPMI-8226 leukemia 96.1% | OVCAR-8 ovarian 106% | OVCAR-5 ovarian 111% | OVCAR-4 ovarian 108% | SK-OV-3 ovarian 102% | IGROV1 ovarian 124% | OVCAR-3 ovarian 108% | HS 578T breast 100% | NCI/ADR-RES ovarian 110%

O=S(=O)(NCCCNc1nccc(-n2ccc3cccnc32)n1)c1ccc(Br)cc1
inactive: SK-MEL-2 melanoma 108% | EKVX NSCLC 93% | SN12C renal 102% | UO-31 renal 107% | TK-10 renal 121% | ACHN renal 108% | CAKI-1 renal 94.2% | A498 renal 102% | MOLT-4 leukemia 100% | SR leukemia 112% | OVCAR-8 ovarian 103% | OVCAR-5 ovarian 107% | OVCAR-4 ovarian 99.3% | SK-OV-3 ovarian 113% | IGROV1 ovarian 108% | OVCAR-3 ovarian 112% | HS 578T breast 103% | NCI/ADR-RES ovarian 101%

CC12CCC3C4(C)COC(c5ccco5)OC4CCC3(C)C1CC(C1=CCOC1=O)O2 (stereo not drawn)
inactive: SK-MEL-2 melanoma 131% | EKVX NSCLC 91.6% | SN12C renal 96.4% | UO-31 renal 81.5% | TK-10 renal 105% | ACHN renal 102% | CAKI-1 renal 92.4% | A498 renal 103% | MOLT-4 leukemia 97.5% | SR leukemia 95.7% | OVCAR-8 ovarian 108% | OVCAR-5 ovarian 99.8% | OVCAR-4 ovarian 103% | SK-OV-3 ovarian 121% | IGROV1 ovarian 93.8% | OVCAR-3 ovarian 105% | HS 578T breast 107% | NCI/ADR-RES ovarian 98.5%

Cc1ccc(CSC(=N)N)cc1C
inactive: SK-MEL-2 melanoma 125% | EKVX NSCLC 100% | SN12C renal 104% | UO-31 renal 87.7% | TK-10 renal 102% | ACHN renal 107% | CAKI-1 renal 93.4% | A498 renal 103% | RPMI-8226 leukemia 78.7% | OVCAR-8 ovarian 109% | OVCAR-5 ovarian 114% | OVCAR-4 ovarian 101% | SK-OV-3 ovarian 111% | IGROV1 ovarian 106% | OVCAR-3 ovarian 116% | HS 578T breast 103% | NCI/ADR-RES ovarian 98.8%

O=C(/C=C\c1cccc([N+](=O)[O-])c1)/C=C/c1cccc([N+](=O)[O-])c1
inactive: EKVX NSCLC 107% | SN12C renal 98.1% | UO-31 renal 71.1% | TK-10 renal 89.9% | ACHN renal 89.6% | CAKI-1 renal 94.2% | A498 renal 90.4% | MOLT-4 leukemia 94.3% | SR leukemia 44.2% | OVCAR-8 ovarian 80.7% | OVCAR-5 ovarian 90.1% | OVCAR-4 ovarian 95.5% | SK-OV-3 ovarian 95.5% | IGROV1 ovarian 52.2% | OVCAR-3 ovarian 67.5% | HS 578T breast 90.6% | NCI/ADR-RES ovarian 91.7%
active: SK-MEL-2 melanoma -38.1% | RPMI-8226 leukemia -6.63%

COc1ccc(C2NN=C3c4ccccc4CCC32)cc1 (stereo not drawn)
inactive: SK-MEL-2 melanoma 78.1% | EKVX NSCLC 64.3% | SN12C renal 84.4% | UO-31 renal 54.1% | TK-10 renal 76.4% | ACHN renal 93.4% | CAKI-1 renal 21.9% | A498 renal 58.2% | MOLT-4 leukemia 16.8% | RPMI-8226 leukemia 21.7% | OVCAR-8 ovarian 80.4% | OVCAR-5 ovarian 90.5% | OVCAR-4 ovarian 71.4% | SK-OV-3 ovarian 77% | IGROV1 ovarian 16.8% | OVCAR-3 ovarian 37.6% | HS 578T breast 62.3% | NCI/ADR-RES ovarian 29.9%

Nc1nc(=O)c2ccccc2s1
inactive: SK-MEL-2 melanoma 104% | EKVX NSCLC 111% | SN12C renal 98.9% | UO-31 renal 78.3% | TK-10 renal 114% | ACHN renal 99.4% | CAKI-1 renal 101% | A498 renal 131% | MOLT-4 leukemia 103% | SR leukemia 109% | RPMI-8226 leukemia 94.8% | OVCAR-8 ovarian 121% | OVCAR-5 ovarian 99.6% | OVCAR-4 ovarian 125% | SK-OV-3 ovarian 104% | IGROV1 ovarian 122% | OVCAR-3 ovarian 131% | HS 578T breast 112% | NCI/ADR-RES ovarian 113%

COc1ccc(Nc2[nH]n3c(=O)cc(C)nc3c2C(N)=O)c(OC)c1
inactive: SK-MEL-2 melanoma 94% | EKVX NSCLC 101% | SN12C renal 96.6% | UO-31 renal 87.5% | TK-10 renal 88.2% | ACHN renal 96.8% | CAKI-1 renal 90.2% | A498 renal 86.1% | CCRF-CEM leukemia 101% | RPMI-8226 leukemia 102% | OVCAR-8 ovarian 97.4% | OVCAR-5 ovarian 113% | OVCAR-4 ovarian 99.2% | SK-OV-3 ovarian 88.3% | IGROV1 ovarian 107% | OVCAR-3 ovarian 106% | HS 578T breast 99.2% | NCI/ADR-RES ovarian 103%

Clc1cc(Cl)c2nc(-c3ccc(-c4ccc(/C=N/NC5=NCCN5)cc4)s3)cn2c1
inactive: SK-MEL-2 melanoma 106% | EKVX NSCLC 80.8% | SN12C renal 92.5% | UO-31 renal 72% | TK-10 renal 110% | ACHN renal 105% | CAKI-1 renal 91.9% | A498 renal 38% | SR leukemia 11.2% | RPMI-8226 leukemia 37.6% | OVCAR-8 ovarian 97.9% | OVCAR-5 ovarian 104% | OVCAR-4 ovarian 85.6% | IGROV1 ovarian 84.3% | OVCAR-3 ovarian 97.9% | HS 578T breast 86.6% | NCI/ADR-RES ovarian 97.7%

C=C(C)[C@@H]1C[C@@H]2Cc3cc(F)ccc3N1O2
inactive: SK-MEL-2 melanoma 98.1% | EKVX NSCLC 85.9% | SN12C renal 98.6% | UO-31 renal 77.4% | TK-10 renal 97% | ACHN renal 95.4% | CAKI-1 renal 98% | A498 renal 95.2% | RPMI-8226 leukemia 65.2% | OVCAR-8 ovarian 97.1% | OVCAR-5 ovarian 93.8% | OVCAR-4 ovarian 101% | SK-OV-3 ovarian 104% | IGROV1 ovarian 108% | OVCAR-3 ovarian 112% | HS 578T breast 99% | NCI/ADR-RES ovarian 99.6%
active: CCRF-CEM leukemia -47.4%
